Results taken from the supplement of paper PMC6555819.

Legend:
Test in all cases: PBM binding z-score (relative to random genomic background probes); higher = stronger binding; sequences stand for … in GC…GCGATTGACAGCGTAGAATGAAGG
[1] = system: FXR:RXRa (NR concentration 270 nM, RXRa partner concentration 90 nM)
How it was run: (§1)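 Custom Agilent 4×180K protein-binding microarrays carried double-stranded probes. Their 34-nt variable regions held direct-repeat seeds, single-nucleotide variants, half-site ablations and random human genomic background sequences. Arrays were incubated 1 h with ligand-free nuclear receptor dimers in PBS pH 7.4, 2% milk, 0.02% Triton X-100, 1 mM DTT, 0.2 mg/mL BSA and 0.4 mg/ml salmon testes DNA. Antibodies against each partner (one per run) detected binding, and scanned fluorescence was regression-normalized. Binding z-scores use random background probes as reference.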

[2] = system: LXRa:RXRa (NR concentration 270 nM, RXRa partner concentration 90 nM)
How it was run: as §1

[3] = system: LXRa homodimer (NR concentration 270 nM)
How it was run: as §1

[4] = system: LXRb:RXRa (NR concentration 270 nM, RXRa partner concentration 90 nM)
How it was run: as §1

[5] = system: LXRb homodimer (NR concentration 270 nM)
How it was run: as §1

[6] = system: PPARa:RXRa (NR concentration 270 nM, RXRa partner concentration 90 nM)
How it was run: as §1

[7] = system: PPARg:RXRa (NR concentration 180 nM, RXRa partner concentration 90 nM)
How it was run: as §1

[8] = system: PPARg:RXRa 270nM:90nM, anti-RXR (NR concentration 270 nM, RXRa partner concentration 90 nM)
How it was run: as §1

[9] = system: PPARg:RXRa 30nM:10nM, anti-RXR (NR concentration 30 nM, RXRa partner concentration 10 nM)
How it was run: as §1

[10] = system: PPARg:RXRa 90nM:30nM, anti-RXR (NR concentration 90 nM, RXRa partner concentration 30 nM)
How it was run: as §1

Row | Sequence | PBM binding z-score [1] | PBM binding z-score [2] | PBM binding z-score [3] | PBM binding z-score [4] | PBM binding z-score [5] | PBM binding z-score [6] | PBM binding z-score [7] | PBM binding z-score [8] | PBM binding z-score [9] | PBM binding z-score [10]
1 | GCTTACGGATCAAAGGTTATAGCATGAATAGAAT | 1.93 | 2.43 | 0.189 | 2.49 | -0.332 | 4.12 | 5.77 | 6.43 | 4.61 | 7.07
2 | AGAATGAGGTTATAAAGATCAGGGAATTGCGGTC | 1.45 | 1.31 | 0.315 | 1.17 | 0.00236 | 2.65 | 1.58 | 2 | 0.752 | 1.52
3 | TTACCAAGGTGAGCCGAGGTCGTTGATCCAACTC | 2.53 | 1.33 | -0.48 | 1.11 | -1.11 | 2.19 | 0.623 | 1.32 | -0.155 | 0.541
4 | CCAGACAGATGAGAAGGTAACTCAGCCTCGATTA | -0.147 | -0.0249 | 0.532 | -0.254 | -0.206 | -0.358 | 0.455 | -0.402 | -0.157 | -0.366
5 | CTCGAAAGGTCGGTTGAAGTGAGTATACGGATAA | 1.48 | 1.58 | -0.00237 | 1.54 | 0.166 | 2.45 | 0.257 | 1.02 | 0.428 | 0.796
6 | GCCTGTAGATCAAGGTTAAGAAAGACTAAGCTAA | 0.000969 | 0.697 | -0.269 | 0.679 | -0.964 | 1.28 | 0.434 | 1.19 | 0.0672 | 0.861
7 | TCTTGTAGATCAAAGGTAAAGAAAGCCGAAGCCT | 0.667 | 0.672 | -0.3 | 0.446 | -0.436 | 3.14 | 5.41 | 6.12 | 6.21 | 6.93
8 | GCGGACAGGTGAAACGCAGGTAACTCAGGGTGGC | -0.363 | -0.0756 | -0.541 | -0.243 | -1.43 | 0.799 | 0.338 | -0.205 | -1.01 | -0.756
9 | TATACAGGGTCATAGGCCAGAGTACGAATGTCGA | 6.89 | 6 | 1.98 | 4.45 | 1.7 | 5.81 | 7.21 | 6.45 | 3.76 | 5.8
10 | CATATTAGTTGACCATAAGGGCAACCGAAGCTCG | 1.05 | 0.784 | 0.591 | 0.601 | 0.928 | 0.55 | 0.779 | 0.866 | 0.713 | 0.78
11 | ATCTCTAGGTAACGAGTTCAGTGAAAGAGAGGAC | 0.481 | 0.764 | 0.708 | 0.738 | 0.449 | 2.04 | 1.69 | 1.73 | 0.509 | 1.26
12 | GCGACTGGAGCAAAGCAGGTTACCATAAGGTTGG | -0.343 | -0.594 | -0.842 | -0.498 | -1.26 | 0.27 | 0.477 | -0.112 | -0.43 | -0.311
13 | TCTTGTAGATCAACAGGTGGTTAAGAAAGATCGA | -0.0557 | 0.0664 | -0.0924 | -0.247 | -0.293 | 0.436 | -0.255 | 1.22 | 2.58 | 1.8
14 | AGTCAAAGTTCACTAAGTAACGTAAGATTCAGCT | 4.76 | 4.94 | 3.18 | 3.15 | 1.11 | 3.95 | 5.72 | 5.28 | 2.69 | 4.76
15 | GCTCGGAGGACAAGGTCAGAGCATTGTCCGTAGA | 1.99 | 1.75 | -0.445 | 1.15 | -0.84 | 2.48 | 0.798 | 1.67 | -0.55 | 0.636
16 | CTCGAAAGGTCGGTTGAGGTGATTATACGGATAA | 2.6 | 1.84 | -0.0507 | 1.68 | -0.13 | 2.79 | 0.571 | 1.14 | 0.341 | 0.688
17 | AGTCAAAGTTCATCTAGGTAACGTAGGATATGCT | 6.48 | 6.18 | 5.41 | 3.66 | 1.7 | 4.7 | 6.41 | 6.28 | 3.31 | 5.55
18 | TAGCCTAGGTCATTCCGGGGCCAGTATAGAAAGC | 4.26 | 3.29 | 0.811 | 2.53 | 1.33 | 3.21 | 1.75 | 2.04 | 0.233 | 1.01
19 | CGTCCAAGGTCAATGCTAGGTCGGTGAAAGCATT | 5.99 | 4.42 | 0.539 | 3.19 | 0.14 | 4.79 | 3.29 | 4.06 | 1.09 | 2.58
20 | AGAATGAGGCTACCAAAGATCAGGGAAACGCTTG | -0.398 | 0.883 | -0.337 | -0.482 | -1.07 | 0.361 | 0.85 | 0.0255 | -0.0527 | 0.1
21 | ATATGTAGGGTATCGGGTCATTCAGTTTGCGCAT | 2.08 | 2.17 | 1.58 | 3.25 | 1.84 | 4.3 | 5.64 | 5.05 | 2.42 | 4.32
22 | ACTATTAGTTGAGACGTGGGCAACCGATAGGTTG | -0.344 | -0.403 | -0.444 | -0.738 | 0.00492 | -1.07 | 0.429 | -0.3 | -0.0556 | -0.44
23 | TCTTGGAGATCAAGCAGGTTAAGAAAGCCTGAGT | 0.463 | 0.405 | -0.249 | 0.297 | -0.658 | 1.09 | -0.253 | 1.39 | 2.35 | 1.84
24 | AGAATGAGGTTAAGATCCGGGAAACAGAATACAT | 2.5 | 1.75 | -0.0766 | 1.58 | -0.277 | 3.26 | 2.03 | 1.97 | 0.812 | 1.72
25 | ATCGAAAGGTCGTGAGGTGAGTGTACAGAAAGGC | 4.91 | 4.05 | 0.411 | 3.06 | 0.507 | 4.99 | 3.61 | 4.47 | 1.35 | 3.32
